# Screening results as filed in PubChem.
# SF1 inhibitor – inhibitors of human SF-1, primary screen, cell-based, CHO-K1, Gal4-SF-1 LBD, luciferase luminescence. CHO-K1 Gal4-SF-1 LBD luciferase reporter. inhibition, % at 10 µM. 65,000 compounds, 0.55% hits. Steroidogenic factor 1 (Homo sapiens), Q13285;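 active means inhibition above the mean inhibition of all tested compounds plus 3 SD, cut at about 48% in these data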;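 further: 0% = SF-1 transfected cells with DMSO and 100% = mock-transfected cells lacking SF-1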
# Target sequence (Q13285 whole entry, looked up, the tested form may be a part): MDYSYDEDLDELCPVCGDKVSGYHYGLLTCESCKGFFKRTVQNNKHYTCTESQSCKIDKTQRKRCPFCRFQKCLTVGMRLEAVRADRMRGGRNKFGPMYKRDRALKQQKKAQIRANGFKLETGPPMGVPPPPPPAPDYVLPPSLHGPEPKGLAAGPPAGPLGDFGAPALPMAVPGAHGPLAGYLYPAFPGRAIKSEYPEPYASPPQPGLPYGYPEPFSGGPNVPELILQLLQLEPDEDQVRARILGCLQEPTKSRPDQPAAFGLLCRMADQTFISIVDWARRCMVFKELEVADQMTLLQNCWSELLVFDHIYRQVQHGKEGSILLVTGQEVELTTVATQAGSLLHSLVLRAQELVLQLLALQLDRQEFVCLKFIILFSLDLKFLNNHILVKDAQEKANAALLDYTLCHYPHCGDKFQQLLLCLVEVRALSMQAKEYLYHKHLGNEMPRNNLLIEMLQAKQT
# Starred values were filed as active, the others as inactive. Shown is part of a subset that was picked to be rich in hits.
SMILES,SF1 inhibitor
O=C(Nc1ccccc1NC(=O)NC1CCCCC1)NC1CCCCC1,83.9*
CSc1nc(C)cc(OCNC(=O)c2cccs2)n1,-4.1
Cc1cc(C)n(-c2ccc3cccc(NS(C)(=O)=O)c3n2)n1,78.7*
Cc1c(-c2nc(N)nc(Nc3ccccc3)n2)oc2ccccc12,-161.7
CN(C1CCS(=O)(=O)C1)S(=O)(=O)c1ccc(C2CCCCC2)cc1 (centres undefined),6.4
Cc1ccccc1OC(=O)CCC(=O)OCCCC(F)(F)C(F)(F)F,-3.3
Cc1cccc(NC(=O)CSc2nnc(-c3cc(C)n(-c4ccccc4)c3C)o2)c1C,72.7*
Cc1cc(-n2c(C)cc(C(=O)CSc3ncnc4ccccc34)c2C)no1,70.7*
O=C(c1cnsn1)N1CCN(c2ccccn2)CC1,-3.7
COCCn1c(SCc2nc3ccccc3s2)nc2ccccc21,-50.3
O=C(O)c1cccc(COc2ccccc2Cl)c1,93.6*
CCOc1ccc(NS(=O)(=O)c2ccc(SC)cc2)cc1,0.5
Cc1cccc(-n2ncc3c(N(C)Cc4ccccc4)ncnc32)c1,-64.4
COc1ccccc1-c1nn2c(-c3ccco3)nnc2s1,-59.1
O=C(O)CCCCNS(=O)(=O)c1ccc(Cl)c(C(F)(F)F)c1,-6.2
CCOC(=O)N1CCN(S(=O)(=O)c2c(C)[nH]c(=O)[nH]c2=O)CC1,-4.6
Cc1nn(-c2ccccc2)c(C)c1C(=O)OCC(=O)c1c(N)n(CC(C)C)c(=O)n(C)c1=O,55.1*
O=S(=O)(NCc1csc(-c2ccccc2)n1)c1ccc(Cl)s1,11.7
Cc1c(C(=O)Nc2ccccc2)sc2nc(-c3ccccc3)cn12,-54.3
CCCN1C(=O)SC(CC(=O)Nc2ccc(Br)cc2)C1=O (centres undefined),1.2
Cc1cc(C)nc(-n2nc(C)cc2Nc2ccccc2)n1,19.5
Cc1cc(C(=O)CSc2nc3ccccc3[nH]2)c(C)n1C,-61.0
COc1cc(NC(=O)C2CC2)c(C(=O)O)cc1OC,-2.7
O=C(/C=C/Nc1ccc(F)c(Cl)c1)c1ccco1,-55.3
CCN(CC)S(=O)(=O)c1ccc(NC(=O)c2ccccn2)cc1,-55.0
SMILES,SF1 inhibitor
CC1CN(c2nc(-c3ccccc3)nc3ccccc23)CC(C)O1 (centres undefined),24.7
COc1cc([C@@H]2c3cc4c(cc3[C@H](O)[C@H]3COC(=O)[C@H]23)OCO4)cc(OC)c1OC,78.2*
CCNc1nc(N)c(C(=O)c2ccc(Cl)s2)s1,-31.3
Cc1ccc(O)c(C(=O)c2cnc3c(c2)CN(CCC(C)C)C(=O)N3)c1,-18.5
COc1ccc(-n2c(C)cc(C(=O)Cn3c(NCCO)nc4ccccc43)c2C)cc1,-9.5
Cc1cc2c(c(=O)n1CCCn1ccnc1)C(c1ccco1)C(C#N)=C(N)O2 (centres undefined),5.4
Oc1c(/C=N/c2ncn[nH]2)ccc2ccccc12,7.2
COC(=O)CSc1nc(C)cc(Oc2ccccc2)n1,-6.9
COc1cccc2c1C(=O)c1c(O)c3c(c(O)c1C2=O)C[C@@](O)(C(=O)CO)C[C@@H]3O[C@H]1C[C@H](N)[C@H](O)[C@H](C)O1,79.8*
CC(NC(=O)c1ccco1)C(=O)OCc1cccc(Cl)c1 (centres undefined),-7.6
COc1ccc(-n2c(=S)[nH]c3cc(C(=O)NCCCN4CCCC4=O)ccc3c2=O)cc1,-8.2
Cc1ccc2c(c1)C(N1CCCC1=O)CC(c1ccco1)N2 (centres undefined),-57.7
CCOC(=O)/C=C1\CC(=O)Nc2nonc2N1,11.2
CC(C)COC(=O)N(C)c1ccc(C(O)(C(F)(F)F)C(F)(F)F)cc1,-12.5
COCCN(CCOC)S(=O)(=O)c1ccc(C(=O)Nc2nc(-c3ccncc3)cs2)cc1,5.1
CN(C)C(=O)CCc1nc(-c2ccc(C(C)(C)C)cc2)no1,83.3*
CC(=O)c1ccc(Nc2ncnc3c2oc2ccccc23)cc1,-89.0
CCSc1nnc(NC(=O)CSc2nc3c(c(=O)n2-c2ccccc2)SCC3)s1,3.3
c1ccc(-c2noc(-c3cccc4ccccc34)n2)cc1,-65.1
COc1ccc2cc(C(=O)NCc3ccco3)c(=O)oc2c1,11.0
CCn1cnc2c1c(=O)n(CC(=O)Nc1cc(C)on1)c(=O)n2Cc1ccccc1,-0.5
CCOC(=O)c1c(C)[nH]c(C)c1C(=O)COC(=O)CCOc1ccccc1OC,-2.3
O=C(CCC1CCCCC1)NCc1ccncc1,15.0
c1ccc(-c2noc(-c3ccc4ccccc4c3)n2)cc1,50.4*
CC1(C)CC(=O)C2=C(C1)Nc1ccccc1N=C2,-57.7
SMILES,SF1 inhibitor
COc1ccc(C(=O)Nn2c(SCC(=O)NCC3CCCO3)nc3ccccc3c2=O)cc1 (centres undefined),67.4*
COc1cccc(-c2nnc(NC(=O)c3ccc(S(=O)(=O)N4CC(C)OC(C)C4)cc3)o2)c1 (centres undefined),49.3*
CC(C)CN(C(=O)c1ccc(=O)n(C)n1)c1nc2ccccc2s1,-22.8
COc1cccc(-c2nc(CS(=O)(=O)CC(=O)N3CCN(C)CC3)c(C)o2)c1,-6.6
CCCc1ccc(-c2ccc(F)c(N)c2)nc1,60.1*
O=S(=O)(Nc1cccc(C(F)(F)F)c1)c1cccnc1,5.1
CCCCOC(=O)c1[nH]c2c(c1C)C(=O)CC(c1cc(OC)c(OC)c(OC)c1)C2 (centres undefined),54.0*
CCCCc1c(O)nc(SCC(=O)c2ccccc2)[nH]c1=O,9.4
Cc1cc(C(=O)CSc2nc3ccccc3o2)c(C)n1C1CC1,-61.0
CCOC(=O)c1cccc(NC(=O)Cn2cc3c(n2)CCC(C)C3)c1 (centres undefined),13.2
O=C(CSc1nnc(Cc2ccccc2)o1)N1CCOCC1,-21.0
Fc1ccc(Cn2nnnc2CN2CCc3ccccc3C2)cc1,18.7
Cc1occc1-c1nnc(SCC(=O)NCc2ccco2)n1CC(C)C,-4.6
COc1ccccc1C(=O)NCc1ccc2c(c1)OCO2,28.3
O=C(CN(c1ccc2c(c1)OCCO2)S(=O)(=O)c1ccccc1)NCc1ccco1,-4.4
Cn1c(-c2ccc3c(c2)OCO3)cnc1NCc1ccccc1,-67.8
COc1cccc(C(=O)N2CCN=C2SCc2cccnc2)c1OC,-1.0
Cc1cnc(NC(=O)CN2CCN(c3ccccn3)CC2)s1,61.3*
CCOC(=O)c1cnc(-n2nc(C)cc2C)nc1NC1CCCCC1,86.9*
CCC(C)(C(=O)NC1CCCC1)N(C(=O)c1cnccn1)c1c(C)n(C)n(-c2ccccc2)c1=O (centres undefined),-11.0
CN(Cc1ccccc1)C(=O)CCNS(=O)(=O)c1ccc2c(c1)oc(=O)n2C,6.9
O=S(=O)(N1CCCCCC1)N1CCN(S(=O)(=O)N2CCOCC2)CC1,-3.1
O=C(NCc1ccccn1)c1ccc2ccccc2n1,-3.7
CC(C)(CC(=O)O)Cc1nc(-c2ccc(Cl)cc2)no1,-62.8
CCC(CC)C(=O)NCCc1cc2ccc(C)c(C)c2[nH]c1=O,3.6
SMILES,SF1 inhibitor
COc1ccc(CCNc2nc(C)nc3c2oc2ccccc23)cc1OC,57.9*
CC(C)CC(NC=C1C(=O)OC(C)(C)OC1=O)C(=O)O (centres undefined),6.1
O=C(OCC(=O)N1CCOCC1)C(c1ccccc1)c1ccccc1,-3.1
CC(=O)N1CCN(c2ccc(Oc3nnnn3-c3ccccc3)cc2)CC1,17.8
Cn1c(C(C#N)C(=O)c2ccco2)nc2ccccc21 (centres undefined),-59.4
COc1ccc(NC(=O)Cn2c(=O)sc3ccccc32)c(OC)c1,12.1
Cc1cc(-c2ccccc2)nc(N2CCC(C(=O)NC(C)C)CC2)n1,-96.8
O=C(NCCn1ccc2ccccc21)c1ccc2c(c1)OCO2,-71.9
CC(=O)N1CCc2cc3nc(C)cc(C)c3cc21,-0.2
COc1ccc(CNC(=O)CCc2nc(-c3ccccc3F)no2)c(OC)c1,3.2
CCOc1ccccc1NC(=O)CSc1nc2cccnc2n1C,9.2
COc1cccc(-c2csc(NC(=O)C3CC3)n2)c1,-60.1
Cc1ccnc(SCC(=O)Nc2sc3c(c2C#N)CCCC3)n1,76.0*
COc1ccc(C(=O)CSc2nc3nc(C)cc(C)n3n2)cc1OC,4.4
